FUS suppressor = suppressors of FUS proteinopathy in yeast. S. cerevisiae FUS-expressing, growth rescue, OD600, 24 h. 390,000 compounds, 0.24% hits. Potency, µM (top dose mostly 76.6 µM), most hits filed as activators; further: nearly all actives have a fitted effect of over 55% in size
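Read-out: OD at 600 nm after 24hr at 30C, reporting rescue of FUS-induced yeast toxicity. Cells at OD 0.005 in galactose (2%) minimal medium; compounds tested in a dilution series; CP55940 titration from 92uM final as control.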
aSyn yeast inh = inhibitors of alpha-synuclein toxicity in yeast. Potency, µM (top dose mostly 46.1 µM), usual class: activators. 370,000 compounds, 0.14% hits. Yeast expressing alpha-synuclein, growth rescue, BacTiter-Glo, 24 h. AID 652106; further: nearly all actives have a fitted effect of over 65% in size
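Rescue of yeast growth: cells expressing toxic alpha-synuclein, induced in galactose at OD600 0.02, incubated with compound 24 h at 30 C. ATP luminescence quantified growth; inhibitors of toxicity appear as activators.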
Abeta yeast res = A-beta toxicity reversal in yeast; 410,000 compounds, 0.063% hits; yeast expressing A-beta42, growth rescue, OD600, 48 h; response scale: 0% DMSO, 100% iron-clioquinol control; Potency, µM (highest dose often 46.1 µM), hits mostly activators; AID 1347071; further: nearly all actives have a fitted effect of over 55% in size
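Growth rescue measured by 600 nm absorbance after 48 h yeast culture at 30 C with compound. Values normalized between DMSO and an equimolar ferric chloride plus clioquinol control.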
TDP43 rescue = TDP-43 toxicity inhibition in yeast. TDP-43 expressing yeast growth rescue, BacTiter-Glo, 24 h. Potency, µM (series often up to 46.1 µM), most hits filed as activators. 410,000 compounds, 1.8% hits; further: nearly all actives have a fitted effect of over 50% in size
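Yeast expressing TDP-43 (pregrown in raffinose, seeded at OD600=0.02 in galactose medium) exposed to compounds 24 hr at 30 deg C. Growth read by BacTiter-Glo luminescence; rescue of toxicity appears as increased signal.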
Hits are given with their value; – = inactive; ? = inconclusive; · = not tested or not shown. An excerpt weighted towards active compounds, which were near 2.1% of everything screened. The call rests on the fitted dose curve; in most records, active means well fitted curve in the direction sought with a large enough effect; inconclusive means small, poorly fitted or top-dose-only effect, or another doubt; inactive means no such curve, though single readings can be large; an effect the other way counts as inactive or inconclusive.

SMILES	FUS suppressor	aSyn yeast inh	Abeta yeast res	TDP43 rescue
O=C(NC(=S)Nc1ccc(F)c(Cl)c1)C1CC1	–	–	?	3.16µM
COc1ccc(CN2C(=O)[C@@](O)(c3cccn3C)c3cc(F)ccc32)cc1	–	·	·	·
COC(=O)[C@]12C[C@H](CC(=O)N3CCOCC3)C(=O)N(Cc3cccc4ccccc34)C1=C[C@H](C(C)(C)C)O[C@@H]2C	22µM	·	·	·
O=c1c2cn[nH]c2nc(SCc2cccc(Br)c2)n1-c1ccc(Cl)cc1	35.5µM	·	–	–
COC(=O)c1ccc(NC(=O)c2c(NCc3cccc(F)c3)sc3c2CCCC3)cc1	–	·	–	–

From PubChem BioAssay
